Laboratory results: PubChem BioAssay (Tox21)
Results filed as inconclusive are left out. Active and inactive are the calls of the source. Unless noted, calls come from the whole dose curve; as a rule, active = well fitted curve in the direction sought with a large enough effect in the repeat runs; inconclusive = weak or mixed curves; inactive = no such curve, though single readings can be large; an effect the other way counts as inactive or inconclusive.

Experiments:
[1] = qHTS assay to identify small molecule antagonists of the glucocorticoid receptor (GR) signaling pathway - cell viability counter screen (AID 720693); note: nearly all actives have a fitted effect of over 55% in size
[2] = qHTS assay for identifying genotoxic compounds that show differential cytotoxicity against isogenic chicken DT40 cell lines with known DNA damage response pathways - wild type cell line (AID 743012); note: nearly all actives have a fitted effect of over 60% in size; note: potency is the fitted concentration of half-maximal effect
How it was run: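 CellTiter-Glo luminescence readout of viability in wild type DT40 cells after 40 h compound exposure at 37 C/5% CO2; 300 cells/well; reagent incubated 30 min at room temperature before reading.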

[3] = qHTS assay for identifying genotoxic compounds that show differential cytotoxicity against isogenic chicken DT40 cell lines with known DNA damage response pathways - Rev3 mutant cell line (AID 743014); note: nearly all actives have a fitted effect of over 55% in size; note: potency is the fitted concentration of half-maximal effect
[4] = qHTS assay to identify small molecule antagonists of the androgen receptor (AR) signaling pathway - cell viability counter screen (AID 743033; note: nearly all actives have a fitted effect of over 45% in size)
[5] = molecular target: Androgen receptor (Homo sapiens) (UniProt P10275); assay: qHTS assay to identify small molecule antagonists of the androgen receptor (AR) signaling pathway (AID 743035; active = well fitted inhibition curve with a large enough effect in the signal ratio in the repeat runs, not every such curve was filed as active; the % refers to the signal ratio)
Chain of Androgen receptor (Homo sapiens) (P10275 whole entry, looked up): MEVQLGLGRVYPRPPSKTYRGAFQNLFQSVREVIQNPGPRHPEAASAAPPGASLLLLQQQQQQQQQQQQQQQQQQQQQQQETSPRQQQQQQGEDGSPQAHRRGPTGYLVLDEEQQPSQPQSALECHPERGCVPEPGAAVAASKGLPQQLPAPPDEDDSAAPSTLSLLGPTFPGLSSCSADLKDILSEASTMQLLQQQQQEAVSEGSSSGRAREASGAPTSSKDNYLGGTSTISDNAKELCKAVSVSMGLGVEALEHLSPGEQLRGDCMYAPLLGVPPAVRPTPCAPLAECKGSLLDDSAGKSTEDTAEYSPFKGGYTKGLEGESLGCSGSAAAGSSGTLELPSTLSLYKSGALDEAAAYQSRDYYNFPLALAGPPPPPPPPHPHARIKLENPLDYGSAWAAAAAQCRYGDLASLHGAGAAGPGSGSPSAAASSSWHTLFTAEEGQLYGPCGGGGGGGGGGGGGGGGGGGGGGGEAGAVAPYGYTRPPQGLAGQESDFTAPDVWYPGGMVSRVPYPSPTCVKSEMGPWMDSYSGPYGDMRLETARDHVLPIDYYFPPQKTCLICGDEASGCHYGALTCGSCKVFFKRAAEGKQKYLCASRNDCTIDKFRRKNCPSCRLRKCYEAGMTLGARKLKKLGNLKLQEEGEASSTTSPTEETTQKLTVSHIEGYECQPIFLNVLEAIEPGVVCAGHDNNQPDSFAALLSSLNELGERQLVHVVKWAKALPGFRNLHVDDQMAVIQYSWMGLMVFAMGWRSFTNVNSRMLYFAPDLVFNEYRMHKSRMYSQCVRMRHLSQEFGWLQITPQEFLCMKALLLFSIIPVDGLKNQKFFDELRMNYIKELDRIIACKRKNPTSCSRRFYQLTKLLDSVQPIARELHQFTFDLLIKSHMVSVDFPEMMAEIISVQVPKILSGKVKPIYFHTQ
How it was run: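 AR-bla HEK293 reporter cells; 4 h settle at 37C/5% CO2; compound + R1881 agonist, 16 h at 37C; LiveBLAzer B/G FRET substrate 2 h RT; fluorescence intensity read. qHTS format.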

[6] = molecular target: Androgen receptor (Homo sapiens) (UniProt P10275); assay: qHTS assay to identify small molecule agonists of the androgen receptor (AR) signaling pathway using the MDA cell line (AID 743040; note: nearly all actives have a fitted effect of over 20% in size; note: potency is the fitted concentration of half-maximal effect)
How it was run: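 Testing was done with the MDA-kb2 AR-luc line, a human breast carcinoma stably transfected with MMTV-luciferase containing AR and GR response elements. Cells were exposed 16 h at 37C before ONE-Glo luminescence detection.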

[7] = qHTS assay to identify small molecule antagonists of the androgen receptor (AR) signaling pathway using the MDA cell line - cell viability counter screen (AID 743041; note: nearly all actives have a fitted effect of over 45% in size; note: potency is the fitted concentration of half-maximal effect)
How it was run: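 Compound exposure lasted 16 h at 37C in MDA-kb2 AR-luc cells stimulated with R1881. Protease-based CellTiter-Fluor reagent was applied for the final 30 min and fluorescence measured.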

[8] = molecular target: Androgen receptor (Homo sapiens) (UniProt P10275); assay: qHTS assay to identify small molecule antagonists of the androgen receptor (AR) signaling pathway using the MDA cell line (AID 743042; note: nearly all actives have a fitted effect of over 55% in size)
How it was run: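 MDA-kb2 breast carcinoma cells carrying MMTV-luciferase (AR/GR responsive) were co-treated with compounds and the agonist R1881 for 16 h at 37C. Inhibition read as ONE-Glo luminescence; CellTiter-Fluor fluorescence measured in parallel for cytotoxicity.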

[9] = qHTS assay for identifying genotoxic compounds that show differential cytotoxicity against isogenic chicken DT40 cell lines with known DNA damage response pathways - Rad54/Ku70 mutant cell line (AID 743015); note: nearly all actives have a fitted effect of over 60% in size; note: potency is the fitted concentration of half-maximal effect
[10] = molecular target: Androgen receptor (Homo sapiens) (UniProt P10275); assay: qHTS assay to identify small molecule agonists of the androgen receptor (AR) signaling pathway (AID 743036; active = well fitted activation curve with a large enough effect in the signal ratio in the repeat runs, with a control signal flat, not every such curve was filed as active; the % refers to the signal ratio; note: potency is the fitted concentration of half-maximal effect)
How it was run: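 AR-bla HEK293 cells, 2,000/well; 4 h preincubation 37C/5% CO2; compound (DMSO) 16 h at 37C; LiveBLAzer B/G FRET substrate 2 h RT; fluorescence intensity read-out.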

Measured: Potency

O=C(O)c1ccc(NC(=O)[C@H](Cc2ccc(O)cc2)NC(=O)c2ccccc2)cc1
not listed: [9] | [10]
inactive: all other assays above

CC(=O)Nc1ccc(NC(=S)NC(=O)c2ccc(C(C)(C)C)cc2)cc1
inactive: [1] | [4] | [7]
active: [2] 2.66 µM | [3] 2.66 µM

CN1CCN(CCCN2c3ccccc3Sc3ccccc32)CC1
active: [2] 9.44 µM | [3] 11.9 µM | [9] 13.3 µM
inactive: [1] | [7]

COC(=O)[C@H]1[C@H]2C[C@@H]3c4[nH]c5cc(OC)ccc5c4CCN3C[C@H]2C[C@H](OC)[C@@H]1OC
inactive: [1] | [2] | [9] | [4]

C=CCN1CCCC1CNC(=O)c1cc(S(N)(=O)=O)cc(OC)c1OC (stereo unspecified)
inactive: [1] | [2] | [3] | [4] | [7]

CCC(=O)O[C@@H]1CC(=O)O[C@H](C)C/C=C/C=C/[C@H](O)[C@H](C)C[C@H](CC=O)[C@H](O[C@@H]2O[C@H](C)[C@@H](O[C@H]3C[C@@](C)(O)[C@@H](OC(=O)CC)[C@H](C)O3)[C@H](N(C)C)[C@H]2O)[C@H]1OC
inactive: [1] | [2] | [3] | [4] | [7]

C[C@@](Cc1ccc(O)c(O)c1)(NN)C(=O)O
active: [2] 29.8 µM | [3] 29.8 µM
inactive: [1] | [4] | [7]

C/C1=C2N=C(/C=C3N=C(/C(C)=C4\[N-][C@@](C)([C@@H]5N=C1[C@](C)(CCC(=O)NCC(C)OP(=O)(O)O[C@H]1[C@@H](O)[C@@H](n6cnc7cc(C)c(C)cc76)O[C@@H]1CO)[C@H]5CC(N)=O)[C@@](C)(CC(N)=O)[C@@H]4CCC(N)=O)[C@@](C)(CC(N)=O)[C@@H]\3CCC(N)=O)C(C)(C)[C@@H]/2CCC(N)=O.CC(=O)O.[Co] (stereo partly specified)
inactive: [1] | [2] | [3] | [4]

CCC(=O)c1ccc2c(c1)N(CCCN1CCN(CCO)CC1)c1ccccc1S2
active: [2] 2.66 µM | [9] 4.22 µM
inactive: [1]

OC[C@H]1OC([S-])[C@H](O)[C@@H](O)[C@@H]1O.[Au+] (stereo partly specified)
active: [2] 10.6 µM
inactive: [1] | [3] | [4] | [7]

C/C1=C2N=C(/C=C3N=C(/C(C)=C4\[N-]C(C(CC(N)=O)C4(C)CCC(=O)NCC(C)OP(=O)([O-])OC4C(CO)OC(n5cnc6cc(C)c(C)cc65)C4O)C4(C)N=C1C(CCC(N)=O)C4(C)CC(N)=O)C(CCC(N)=O)C\3(C)C)C(CCC(N)=O)C/2(C)CC(N)=O.[CH3-].[Co+3] (stereo unspecified)
active: [7] 23.7 µM
inactive: [1] | [2] | [3] | [4]

COc1ccc2c(c1)N(C[C@H](C)CN(C)C)c1ccccc1S2
inactive: [1] | [7]
active: [2] 11.4 µM | [3] 11.4 µM

CN[C@@H]1[C@@H](O)[C@@H](O[C@@H]2[C@@H](O)[C@H](OC3OC(CN)=CCC3N)[C@@H](N)C[C@H]2N)OC[C@]1(C)O (stereo partly specified)
inactive: [1] | [2] | [3] | [9] | [7]

CC(C)(C)C(=O)OCOC(=O)[C@@H]1N2C(=O)[C@@H](N=CN3CCCCCC3)[C@H]2SC1(C)C
inactive: [1] | [2] | [3] | [9] | [7]

OC[C@H]1O[C@@H](O[C@H]2[C@H](O)[C@@H](O)[C@H](O)O[C@@H]2CO)[C@H](O)[C@@H](O)[C@@H]1O
not listed: [3] | [10]
inactive: all other assays above

CC[C@H]1OC(=O)[C@H](C)[C@@H](O[C@H]2C[C@@](C)(OC)[C@@H](O)[C@H](C)O2)[C@H](C)[C@@H](O[C@@H]2O[C@H](C)C[C@H](N(C)C)[C@H]2O)[C@](C)(O)C[C@@H](C)[C@@H]2N[C@@H](COCCOC)O[C@@H]([C@H]2C)[C@]1(C)O
inactive: [1] | [2] | [9] | [4]

CC(CN1c2ccccc2Sc2cccnc21)N(C)C (stereo unspecified)
active: [2] 29.8 µM
inactive: [1] | [3] | [4] | [7]

C[C@]12CC[C@@H]3c4ccc(OC(=O)c5ccccc5)cc4CC[C@H]3[C@@H]1CC[C@@H]2O
inactive: [1] | [4] | [7] | [8]
active: [2] 2.98 µM | [3] 9.44 µM | [10] 3.38 µM | [6] 1.33 µM

CC(C)[C@H](N)C(=O)OCC(CO)OCn1cnc2c(=O)[nH]c(N)nc21 (stereo partly specified)
inactive: [1] | [2] | [3] | [4] | [7]

Cc1ccccc1CNc1ncnc2c1ncn2[C@@H]1O[C@H](CO)[C@@H](O)[C@H]1O
inactive: [1] | [4] | [7]
active: [2] 16.8 µM | [3] 21.1 µM

O=C(NNCS(=O)(=O)O)c1ccncc1
inactive: [1] | [2] | [3] | [4] | [7]

FCOC(C(F)(F)F)C(F)(F)F
inactive: [1] | [2] | [3] | [9] | [7]

O=[N+]([O-])c1ccc(Oc2ccc(N=C=S)cc2)cc1
active: [2] 13.3 µM | [3] 23.7 µM | [9] 18.8 µM | [7] 26.6 µM
inactive: [1]

CCCc1nc(C(C)(C)O)c(C(=O)OCc2oc(=O)oc2C)n1Cc1ccc(-c2ccccc2-c2nn[nH]n2)cc1
inactive: [1] | [2] | [3] | [4] | [7]

NNc1nnc(Cc2ccncc2)c2ccccc12
not listed: [9] | [10]
inactive: all other assays above
